# Experimental data from PubChem BioAssay (NCI).
# This is part of a sample that, as a whole, favours compounds with a hit. Of some 83,000 tested, about 20% had one in any assay.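 Compound tested at a single concentration for 48 hours in 96-well plates; a percent growth value below 10 was scored as active.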 Values without a mark were called inactive. Active and inactive are the calls of the source.
# Experiments:
# Experiment in all cases: NCI-60 one-dose screen, 48 h (100 = growth as untreated, 0 = no growth, -100 = all killed)
# Conditions in all cases: 10 µM unless noted
# T-47D breast = system: T-47D breast
# BT-549 breast = system: BT-549 breast
# MDA-MB-435 melanoma = system: MDA-MB-435 melanoma
# SW-620 colon = system: SW-620 colon
# MCF7 breast = system: MCF7 breast
# HCT-116 colon = system: HCT-116 colon
# HCC-2998 colon = system: HCC-2998 colon
# KM12 colon = system: KM12 colon
SMILES,growth (T-47D breast),growth (BT-549 breast),growth (MDA-MB-435 melanoma),growth (SW-620 colon),growth (MCF7 breast),growth (HCT-116 colon),growth (HCC-2998 colon),growth (KM12 colon)
COc1cccc(-c2nn(-c3ccccc3)cc2-c2ccnc(NCCCNC(=O)c3ccc(F)cc3)c2)c1,-0.248% (active),29.8%,-16.7% (active),33%,18.6%,13.1%,40.2%,18.7%
COC(=O)c1ccc(CSc2nnc(-c3c(C)nc4ccc(C)cn34)o2)cc1,89.4%,100%,102%,108%,85.9%,99.3%,87%,110%
COc1ccc(N2CCN(c3nc(-c4cc(OC)c(OC)c(OC)c4)nc4ccccc34)CC2)cc1,45.4%,39.9%,67.1%,85.6%,83.3%,70%,95.1%,70%
COc1cccc(-c2nc3sccn3c2-c2ccnc(NCCNS(=O)(=O)c3cccc(F)c3)c2)c1,-2.17% (active),-6.02% (active),43.8%,51.9%,37.7%,24.5%,52%,27.3%
CC(=O)N1C(=S)NC(=O)C1Cn1c(-c2ccccc2)nc2ccccc21 (centres undefined),95.3%,109%,100%,103%,88.7%,90.2%,110%,100%
Cc1cc(N2CCCC2)nc(NCc2cc(Nc3ccnc4cc(Cl)ccc34)ccc2F)n1,-54.7% (active),55.2%,-96.1% (active),-71.1% (active),-56.1% (active),-76.3% (active),-74.9% (active),-58.8% (active)
Cc1ccc2[nH]c(=O)c3c(c2c1)OC(N)=C(C#N)C31c2cc(Br)ccc2-c2ccc(Br)cc21,39.4%,82.5%,59.7%,40%,34%,67.8%,70.5%,52.4%
COc1nc2c(c(=O)n1C)CN(c1ccccc1)C(=O)CN2C,26.8% [100 µM],24.7% [100 µM],66.2% [100 µM],69.3% [100 µM],24.2% [100 µM],49.1% [100 µM],90.4% [100 µM],39.1% [100 µM]
Cc1cccc(NC(=O)N/C(N)=N/c2nc(C)c(C)s2)c1,40.1%,70.3%,-28.5% (active),25.7%,27%,33.5%,63.7%,23.4%
C=C(C)[C@@H]1CC[C@]2(C(=O)NC3CCCCC3)CC[C@]3(C)[C@H](CC[C@@H]4[C@@]5(C)CCC(=O)C(C)(C)[C@@H]5CC[C@]43C)[C@@H]12,83.3%,92.8%,93.6%,93.6%,85.1%,76.3%,107%,96%
CCC(CO)Nc1nc2ccc(Cl)cc2c2ccccc12 (centres undefined),59.5%,70.6%,58%,79.7%,72.7%,71.5%,54.9%,45.7%
Cc1ccc(N2CCN(C(=S)c3cccs3)CC2)cc1,86.2%,74.2%,109%,108%,89.3%,93.2%,94.3%,113%
CC(=O)N1N=C(c2ccc(Nc3nc(Nc4ccc(F)cc4)nc(Nc4ccc(F)cc4)n3)cc2)CC1c1cccc([N+](=O)[O-])c1 (centres undefined),80.3%,102%,111%,96.9%,88.3%,92.9%,54%,104%
c1ccc2c(c1)nc(CN1CCOCC1)n1cc(N3CCCC3)nc21,95.6%,100%,106%,99.7%,96.5%,93.5%,99.8%,99.1%
COc1cc2c(cc1-c1c(C)noc1C)ncc1nc(C3CCC(F)(F)CC3)n(C3CCC(OC(F)F)CC3)c12 (centres undefined),22.5%,79.2%,55.2%,75.1%,26.2%,53.9%,52.1%,51.4%
COc1ccc(-c2csc(C3=C(O)CN(C(C)C)C3=N)n2)cc1OC,91.4%,112%,116%,104%,129%,96.3%,116%,99.6%
Cc1ccc(Cc2cnc(NC(=O)c3ccc4noc(-c5ccccc5)c4c3)s2)cc1,78.7%,99.6%,85.8%,89.1%,69.8%,86.7%,99.7%,91.3%
NC1=NCc2nc3ccccc3c(=O)n2C1,113%,113%,100%,103%,105%,101%,88.8%,100%
CCOC(=O)c1c(-c2ccc(Cl)cc2)c(C#N)c(=O)n(-c2ccccc2CC)c1N,84.1%,123%,106%,99.9%,90.7%,91.3%,66.4%,79.1%
COc1ccc(/C=C/c2c(C(=O)/C=C/c3ccc(F)cc3)c(C)nc3ccccc23)cc1,30.6%,67.5%,41%,15.7%,17%,3.18% (active),34.6%,58.3%
COc1ccc(/C=N\NC(=O)c2cc(-c3ccc(Br)cc3)n(-c3ccc(S(N)(=O)=O)cc3)n2)cc1,30.9%,76.1%,-43.8% (active),36.9%,18.3%,28.4%,66%,30.8%
COC1=C(OC)C(=O)C(OC)=C(OC)C1=O,94.2%,101%,103%,101%,99.5%,98.6%,89.3%,100%
O=c1cc(C2NNC(=S)N2)c2ccc3ccccc3c2o1 (centres undefined),73.1%,94%,102%,92.2%,86.9%,95.4%,113%,100%
CCN1C(=O)N(CC)C2Nn3c(s/c(=C\c4ccc(Cl)cc4Cl)c3=O)=NC21 (centres undefined),76.9%,38.6%,-40.7% (active),30.4%,28.9%,15.2%,73.9%,13.1%
O=[N+]([O-])c1ccc(N2c3ccncc3Sc3ccncc32)cc1,97.4%,114%,112%,103%,101%,91.6%,110%,93.5%
O=[N+]([O-])c1ccc(Sc2cccc[n+]2[O-])c2nonc12,54.9%,109%,97.9%,23.5%,25.5%,2.05% (active),98.4%,68.6%
Cc1occc1-c1n[nH]c(=S)n1N1C(=O)CSC1=S,104%,108%,99.5%,94.8%,94.4%,105%,112%,99%
Cc1cc(Cl)nc(NCc2cc(Nc3ccnc4cc(Cl)ccc34)ccc2F)n1,25.4%,65.5%,41.2%,43.9%,17.4%,23.7%,73.1%,79.9%
